In the library only some 2.3% were active in any assay of this set; here they are far more common.
V-ATPase pHluor: alters yeast V-ATPase proton transport; S. cerevisiae, pHLuorin cytosolic pH fluorescence; hit rate 0.37% among 350,000; response, % at 10 µM; in the data active = response mostly above about 7.3%, no sharp cut-off; inactive = mostly below about 5.4%; also: actives read high
ADAM10 inh: inhibitors of human ADAM10; inhibition, % at 7 µM; O14672; recombinant ADAM10, EDANS/DABCYL FRET peptide cleavage, 3 h; hit rate 0.62% among 370,000;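 active = inhibition above a per-campaign cutoff equal to the mean of compounds falling between control-based bounds plus 3 SD, cut at about 20% in these data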
Target sequence (O14672 214-748 limits assumed): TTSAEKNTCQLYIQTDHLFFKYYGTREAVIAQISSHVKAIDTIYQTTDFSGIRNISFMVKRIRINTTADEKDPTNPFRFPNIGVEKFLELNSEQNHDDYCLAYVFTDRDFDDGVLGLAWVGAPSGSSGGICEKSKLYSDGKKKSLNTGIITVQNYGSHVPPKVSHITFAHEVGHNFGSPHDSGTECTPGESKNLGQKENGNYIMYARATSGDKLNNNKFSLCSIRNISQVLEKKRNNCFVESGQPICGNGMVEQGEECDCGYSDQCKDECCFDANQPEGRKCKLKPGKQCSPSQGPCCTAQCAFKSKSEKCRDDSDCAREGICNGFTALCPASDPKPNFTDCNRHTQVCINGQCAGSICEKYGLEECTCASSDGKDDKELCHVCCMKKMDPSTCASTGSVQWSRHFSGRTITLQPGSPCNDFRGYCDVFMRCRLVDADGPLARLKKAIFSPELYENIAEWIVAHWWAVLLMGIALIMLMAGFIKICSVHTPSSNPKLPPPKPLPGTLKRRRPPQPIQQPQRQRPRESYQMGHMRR
ADAM17 inh: inhibits human ADAM17. P78536. recombinant ADAM17, EDANS/DABCYL FRET peptide cleavage. inhibition, % at 6.95 µM. hit rate 0.83% among 370,000. AID 720648;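 active = inhibition above the mean of compounds lying between control limits plus 3 SD, set per campaign, cut at about 8.5% in these data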
KLK7 zymogen act: proKLK7 (human) activation, primary screen; hit rate 0.9% among 370,000; AID 652039; P49862; purified proKLK7, EDANS-DABCYL substrate fluorescence; 100% is mature enzyme control, 0% vehicle; activation, % at 7 µM;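 active = activation above the mean of all tested compounds plus 3 SD, computed per campaign excluding outliers beyond control limits, cut at about 13% in these data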
KLK7 act conf: confirmation of human kallikrein-7 zymogen activators; shares compounds with KLK7 zymogen act; purified proKLK7, EDANS-DABCYL substrate fluorescence; scaled: vehicle 0, mature enzyme 100; activation, % at 7 µM; hit rate 68% among 3,200; AID 686949;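 active = activation, as change over the incubation, above the mean of all tested compounds plus 3 SD, cut at about 13% in these data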
EDANS interfere: counter-screen for kallikrein-7 activators: EDANS-DABCYL optical interference; shares compounds with KLK7 zymogen act; EDANS-DABCYL substrate fluorescence interference, no enzyme, 4 h; solvent 0%, active enzyme control 100%; activation, % at 7 µM; hit rate 80% among 3,200; AID 686952;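 active = activation above the all-compound mean plus 3 SD, ignoring values outside control-based bounds, cut at about 4.8% in these data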;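 also: value is the 4 h activation minus the activation read at time zero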
Hits are given with their value.

For O=S1(=O)CCN2C=C(Cl)C=C(Cl)C2=N1 the results were V-ATPase pHluor inactive, ADAM10 inh inactive, ADAM17 inh inactive, KLK7 zymogen act 25, KLK7 act conf 33 and EDANS interfere 29.
CC(=O)Nc1cccc(-c2nc3ccccc3[nH]2)c1 was read as V-ATPase pHluor inactive, ADAM10 inh inactive, ADAM17 inh inactive and KLK7 zymogen act inactive.
Screening Cc1cccc2nc(-c3cccnc3)c(Nc3ccccc3)n12 returned V-ATPase pHluor inactive, ADAM10 inh inactive, ADAM17 inh inactive and KLK7 zymogen act inactive.
`Cc1ccc(S(=O)(=O)NC(C(=O)Oc2cc3oc(=O)cc(C)c3cc2Cl)C(C)C)cc1` (stereo unspecified) gave V-ATPase pHluor inactive, ADAM10 inh inactive, ADAM17 inh inactive, KLK7 zymogen act 103.9, KLK7 act conf 172.8 and EDANS interfere 101.7.
`COc1cc2[nH]c(Cl)c([N+](=O)[O-])c2cc1OC` gave V-ATPase pHluor inactive, ADAM10 inh inactive, ADAM17 inh inactive, KLK7 zymogen act 58, KLK7 act conf inactive and EDANS interfere 5.9.
`Cc1cc(=O)oc2c3c(cc(OCC(=O)NCC4CCC(C(=O)O)CC4)c12)OC(C)(C)CC3` (stereo unspecified) gave V-ATPase pHluor inactive, ADAM10 inh inactive, ADAM17 inh inactive, KLK7 zymogen act 40.2, KLK7 act conf 76.2 and EDANS interfere 77.2.
`Nn1c(SCC(=O)NC2CCCCC2)nnc1-c1n[nH]c2c1CCC2` gave ADAM10 inh inactive, ADAM17 inh inactive and KLK7 zymogen act inactive.
Screening CC1C(=O)N(Cc2ccc(F)cc2)c2ccccc2N1C(=O)c1c(F)cccc1F (stereo unspecified) returned V-ATPase pHluor inactive, ADAM10 inh inactive, ADAM17 inh inactive and KLK7 zymogen act inactive.
For CC(=O)Oc1cc2oc(=O)cc(C)c2cc1Cl the results were V-ATPase pHluor inactive, ADAM10 inh inactive, ADAM17 inh inactive, KLK7 zymogen act 82.0, KLK7 act conf 368.2 and EDANS interfere 377.3.
For Cc1nc2c(C)cccc2c2c1CCN2c1ccccc1F the results were V-ATPase pHluor inactive, ADAM10 inh inactive, ADAM17 inh inactive, KLK7 zymogen act 157.4, KLK7 act conf 61.3 and EDANS interfere 68.6.
`Oc1ccc(Cl)cc1-c1cc(-c2ccccc2Cl)[nH]n1` gave V-ATPase pHluor inactive, ADAM10 inh inactive, ADAM17 inh inactive and KLK7 zymogen act inactive.
`CCOC(=O)c1cc(C)[nH]c1C` gave V-ATPase pHluor inactive, ADAM10 inh inactive, ADAM17 inh inactive and KLK7 zymogen act inactive.
N=c1c(C(=O)NCC2CCCO2)cc2c(=O)n3ccccc3nc2n1C1CCCCC1 (stereo unspecified) was read as V-ATPase pHluor inactive, ADAM10 inh inactive, ADAM17 inh inactive, KLK7 zymogen act 35, KLK7 act conf inactive and EDANS interfere inactive.
For CSc1nc2[nH]c3c(c2c2nnnn12)CCCC3 the results were V-ATPase pHluor inactive, ADAM10 inh inactive, ADAM17 inh inactive, KLK7 zymogen act 14, KLK7 act conf inactive and EDANS interfere 9.8.
COc1ccc(/C=N\NC(=O)CCc2c(C)n[nH]c2C)c(OC)c1OC was read as V-ATPase pHluor inactive, ADAM10 inh inactive, ADAM17 inh inactive and KLK7 zymogen act inactive.
`CCN1CCCC1Cn1cnc2c([nH]c3ccc(C)cc32)c1=O` (stereo unspecified) gave V-ATPase pHluor inactive, ADAM10 inh inactive, ADAM17 inh inactive, KLK7 zymogen act 16.1, KLK7 act conf inactive and EDANS interfere 5.0.
COc1ccc(N=Nc2c(C)n[nH]c2C)cc1 was read as V-ATPase pHluor inactive, ADAM10 inh inactive, ADAM17 inh inactive and KLK7 zymogen act inactive.
Screening O=C(CN1C(=O)NC(c2ccccc2)(c2ccccc2)C1=O)NCc1ccccc1 returned V-ATPase pHluor inactive, ADAM10 inh inactive, ADAM17 inh inactive and KLK7 zymogen act inactive.
Screening CC1(C)CC(=O)c2cc(OCC(=O)N3CCCCCC3)ccc2O1 returned V-ATPase pHluor inactive, ADAM10 inh inactive, ADAM17 inh inactive, KLK7 zymogen act 26, KLK7 act conf 68 and EDANS interfere 75.
Screening COc1cc(/C=C2/SC(=NCc3ccccc3)N(Cc3ccccc3)C2=O)ccc1O returned V-ATPase pHluor inactive, ADAM10 inh inactive, ADAM17 inh inactive and KLK7 zymogen act inactive.
Screening CNc1ccc2ncc(-c3cccc(C(=O)N(C)C)c3)n2n1 returned ADAM10 inh inactive, ADAM17 inh inactive, KLK7 zymogen act 41.9, KLK7 act conf 39.6 and EDANS interfere 41.8.
COc1cc(Cn2c3ccc(NC(=O)CCc4ccc(O)cc4)cc3c(=O)n2C)ccc1F was read as ADAM10 inh inactive, ADAM17 inh inactive, KLK7 zymogen act 13, KLK7 act conf inactive and EDANS interfere 10.
Screening Cc1[nH]c2ccccc2c1CC(=O)Nc1ccc(Oc2cccnc2)cc1 returned ADAM10 inh inactive, ADAM17 inh inactive and KLK7 zymogen act inactive.
Screening CCCCc1cc(=O)oc2cc(O)ccc12 returned V-ATPase pHluor inactive, ADAM10 inh inactive, ADAM17 inh inactive, KLK7 zymogen act 56, KLK7 act conf 79 and EDANS interfere 78.
Cc1cccc(N(C)S(=O)(=O)c2nnc(NC(=O)c3ccco3)s2)c1 was read as V-ATPase pHluor inactive, ADAM10 inh inactive, ADAM17 inh inactive and KLK7 zymogen act inactive.
For CCOC(=O)N1CCN(C(=O)C[C@@H]2C[C@]3(C(=O)OCC)CCC4=C3N(CCC4)C2=O)CC1 the results were ADAM10 inh inactive, ADAM17 inh inactive and KLK7 zymogen act inactive.
C[C@H](CO)N1C[C@H](C)[C@@H](CN(C)C(=O)Nc2ccc(C(F)(F)F)cc2)Oc2c(NC(=O)Nc3ccccc3)cccc2C1=O was read as V-ATPase pHluor inactive, ADAM10 inh inactive, ADAM17 inh inactive and KLK7 zymogen act inactive.
Screening CCOc1ccc2[nH]c(SCC(=O)OC)c([N+](=O)[O-])c2c1 returned V-ATPase pHluor inactive, ADAM10 inh inactive, ADAM17 inh inactive, KLK7 zymogen act 13, KLK7 act conf 19 and EDANS interfere 16.
For COc1cccc(C(=O)N[C@H](C(=O)N2CCC[C@H]2C(=O)NC2CCCC2)c2ccccc2)c1 the results were ADAM10 inh inactive, ADAM17 inh inactive and KLK7 zymogen act inactive.
Screening O=C(Cc1cccs1)NC1CCCCN(Cc2ccc(Cl)cc2)C1=O (stereo unspecified) returned ADAM10 inh inactive, ADAM17 inh inactive and KLK7 zymogen act inactive.
Screening N=c1c2c(ncn1Cc1ccco1)Oc1cc(O)ccc1C2c1ccccc1 (stereo unspecified) returned V-ATPase pHluor inactive, ADAM10 inh inactive, ADAM17 inh inactive and KLK7 zymogen act inactive.
O=C(O)C1CC=CCC1C(=O)N1CCN(c2nc(-c3ccccc3)c3ccccc3n2)CC1 (stereo unspecified) was read as V-ATPase pHluor inactive, ADAM10 inh inactive, ADAM17 inh inactive, KLK7 zymogen act 80, KLK7 act conf inactive and EDANS interfere inactive.

Assay outcomes as filed in PubChem BioAssay.
